In all, about 410,000 compounds went through this assay and about 18,000 (4.4%) were called active. Not shown: some 7% with an inconclusive outcome. No stated cut-off is given here; in the data, active means activity change below about -60%; inconclusive means no clear call, values can overlap the other calls; inactive means above about -39%. The list comes from a sample in which actives are over-represented; it also holds similar structures and randomly drawn compounds.
On the % scale 0 is the no-effect control and ±100 the full control effect.

This test in a line: qHTS Assay for inhibitors of the human cytomegalovirus (HCMV). Particulars: HFF cells, HCMV-luciferase reporter, 72 h; at 57.5 µM; active compounds read low. In a few lines:
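After 16 h attachment at 37C, HFF cells received test compound and HCMV-luciferase (1 PFU/cell); reporter luminescence read 72 h later, data normalized against buffer-only and known inhibitor Salinomycin.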
In general terms: qHTS replaces the single test concentration by a dilution series.
As for `COc1ccccc1CCNS(=O)(=O)c1cn(C)nc1C`, the activity change, negative = inhibition was -2.46% (inactive).
Take `CC(C)N(Cc1ccccc1)C(=O)COC(=O)c1ccccc1SCC(=O)N1CCCC1`: the activity change, negative = inhibition is -8.52% (inactive).
Take `CCn1c(Cc2cccs2)nnc1SCC(=O)c1ccc(C)cc1`: the activity change, negative = inhibition was 47.4% (inactive).
With `Cc1cccc(NC(=O)N2CCN(C)c3ncccc32)c1C`, the activity change, negative = inhibition is 12% (inactive).
On to `Cc1nn(CC(=O)NCCc2ccccc2)c(=O)c2c1sc1ccccc12`, for which the activity change, negative = inhibition is 0.0704% (inactive).
The result for `C=CCN(CC=C)S(=O)(=O)c1ccc(C(=O)Nc2nc3c(s2)CCc2ccccc2-3)cc1` reads -86.4% (active).
The result for `CCCN(CC(=O)Nc1ccccc1C)C(=O)c1cc(=O)[nH]c2ccccc12` reads 42.9% (inactive); that for `COc1ccc(NC(=O)Nc2ccc3nsnc3c2)cc1`, -62.9% (active); that for `CCOc1ccc(CNC(=O)C2CCCN(c3nnc(C)c4c(C)n(-c5ccccc5)nc34)C2)cc1` (stereo not given), -67.7% (active).
Turning to `CC(C)CCN1CCN=C1N(C)C`, the activity change, negative = inhibition was 3.25% (inactive).
The same measure for `COc1cc(NC(=O)C2CC(c3ccccc3O)=NO2)c(OC)cc1Cl` (stereo not given): 0.764% (inactive).
The same measure for `CCCC(=O)N1CCN(c2nc3c(OC)ccc(C)c3s2)CC1`: 0.538% (inactive); for `COCC(C)NS(=O)(=O)c1ccc(N2CCCCS2(=O)=O)cc1` (stereo not given): -11.3% (inactive).
The result for `COc1cc([C@H](Cc2ccccc2)NC(C)=O)oc(=O)c1` reads -10.1% (inactive); that for `COc1ccc(S(=O)(=O)NCC(c2ccc(N(C)C)cc2)N2CCCC2)cc1` (stereo not given), -4.35% (inactive); that for `c1ccc2c(c1)OCC(CNc1ncnc3nc[nH]c13)O2` (stereo not given), -61.6% (active).
Take `CCOc1ccc(C(=O)N2CCN(CCc3ccccn3)CC2)cc1`: the activity change, negative = inhibition was 7.37% (inactive).
On to `Cc1csc2nc(COc3ccc(NC(=O)COc4ccccc4)cc3)cc(=O)n12`, for which the activity change, negative = inhibition is -18.6% (inactive).
The same measure for `CC1CCCN(c2cc3c(cc2F)c(=O)c(S(=O)(=O)c2cccc(Cl)c2)cn3Cc2ccccc2)C1` (stereo not given): -26.5% (inactive).
The result for `CC(C)=CCc1c(O)c(CC=C(C)C)c2occ(-c3ccc(O)cc3)c(=O)c2c1O` reads -100% (active).
The same measure for `CC1CCCC(NC(=O)COC(=O)[C@@H]2CC(O)CN2S(=O)(=O)c2ccc3c(c2)OCCO3)C1C` (stereo not given in full): 10.5% (inactive).
Turning to `Cc1[nH]c2ccccc2c1C(=O)CN1CC(C)CC(C)C1` (stereo not given), the activity change, negative = inhibition was 9.64% (inactive).
The result for `CC(C)c1ccc(C2CC(=O)N3CN(C4CCCCC4)CSC3=C2C#N)cc1` (stereo not given) reads -5.74% (inactive); that for `Cc1ccc(NC(=O)c2nc(S(=O)(=O)Cc3cccc(C)c3)ncc2Cl)cc1`, -94.3% (active); that for `COc1ccccc1CNc1nccn(-c2ccc(F)cc2)c1=O`, 18.6% (inactive).
The result for `Cc1cc(C(=O)NNC(=O)CCC2CCCCC2)c(C)o1` reads -17% (inactive); that for `Cc1cc(C)c(/C=C/c2onc(C)c2S(=O)(=O)N2CCC(C(=O)Nc3ccc(Cl)cc3C)CC2)c(C)c1`, -20.3% (inactive); that for `Cc1ccccc1Cn1nc(C)c(NC(=O)C(F)(F)F)c1C`, -69.7% (active).
The result for `COc1ccc(S(=O)(=O)N2CCCC(C(=O)Nc3ccc(NC(=O)c4ccccn4)cc3)C2)cc1` (stereo not given) reads 62.8% (inactive); that for `CCCCOCCCNC(=O)C[C@@H]1C[C@@]2(C(=O)OCC)CCCC=C2N(CCC2=CCCCC2)C1=O`, 22.8% (inactive).
Turning to `CCC(c1nc2ccccc2[nH]1)n1c(=O)c(-c2cccs2)nc2ccccc21` (stereo not given), the activity change, negative = inhibition was -2.85% (inactive).
The result for `CC1C(c2ccccc2)=[N+]([O-])C2(CCCC2)N1O` (stereo not given) reads 21.7% (inactive); that for `CCC(C)NCC(=O)Nc1ccc([N+](=O)[O-])cc1C(=O)Nc1ccccc1F` (stereo not given), 20.4% (inactive).
The result for `Cc1ccc(-n2c(/C=C/c3cccc(C(F)(F)F)c3)nc3ccccc3c2=O)cc1` reads -5.7% (inactive); that for `N#C/C(=C(\O)C(F)(F)F)c1nnc2n1CCCCC2`, -0.374% (inactive); that for `NC1=NC(=O)C(Cc2cccc(Cl)c2Cl)S1` (stereo not given), -8.43% (inactive).
The same measure for `O=C(NCc1ccc(F)cc1)c1ccc2nc(N3CCCCC3)sc2c1`: 65.5% (inactive).
As for `COc1cc2c(cc1OC)C(COc1ccc(F)cc1)N(C(=O)c1ccccc1F)CC2` (stereo not given), the activity change, negative = inhibition is -11.8% (inactive).
The same measure for `COc1ccc(S(=O)(=O)N2CCCCC2)cc1NC(=O)COc1ccccc1`: -25.1% (inactive); for `Cc1nn(-c2ccc(N3CCCCC3)nn2)c(C)c1CCC(=O)NCc1ccccc1F`: -16.6% (inactive); for `Nc1c(C(=O)OCC(=O)Nc2ccc(OC(F)F)cc2)[nH]c(=O)[nH]c1=O`: -34.6% (inactive).
The same measure for `CC(=O)Oc1ccc(N(C(C)=O)S(=O)(=O)c2ccc3ccccc3c2)cc1Br`: -69.6% (active); for `CC(C)CC(=O)NCC(c1ccc2c(c1)OCO2)N1CCN(c2ccc(F)cc2)CC1` (stereo not given): 1.29% (inactive).
The same measure for `CC(=O)N1CCc2cc(Br)cc(S(=O)(=O)CCC(=O)NCCc3ccc(Cl)cc3)c21`: -23.8% (inactive); for `O=C(CC1C(=O)NCCN1CC(c1ccccc1)c1ccccc1)NCCc1cn[nH]c1` (stereo not given): -37.4% (inactive); for `S=C(Nc1ccc(Br)cc1Cl)NC1CCN(Cc2ccccc2)CC1`: -84.5% (active).
As for `C/C(=N\NC(=O)Cc1ccc(Cl)cc1)c1ccccn1`, the activity change, negative = inhibition was -98.9% (active).
The same measure for `Cn1nccc1/C=N\NC(=O)c1ccc(Cl)cc1`: 45.6% (inactive); for `CC(C)OCCCn1c(SCC(=O)c2ccccc2)nc2c(sc3ccccc32)c1=O`: -3.18% (inactive).
The result for `C/C(=N\Nc1ccc([N+](=O)[O-])cc1)c1ccc(-n2nncc2C(C)(C)C)cc1` reads -14.8% (inactive); that for `COc1ccccc1CCNC(=O)c1cccn1-c1nnc(N2CCCCC2)s1`, -14.3% (inactive); that for `CC12CCC3C(CCC4CC(=O)CCC43C)C1CC(=NO)C2=O` (stereo not given), 16.3% (inactive).
The same measure for `CCC(Sc1nc2n[nH]c(C)c2c(=N)n1-c1ccccc1Cl)C(=O)N(CC)CC` (stereo not given): 10.8% (inactive); for `Cc1ccc(CCNC(=O)c2ccc(CNS(=O)(=O)c3ccc(C)cc3)cc2)cc1`: -11.4% (inactive).
In the case of `O=S(=O)(c1cnccc1N1CCN(/N=C/c2ccc(Br)cc2)CC1)N1CCCCC1`, the activity change, negative = inhibition was -6.47% (inactive).
The result for `COc1ccc(-c2nnc(SCC(=O)Nc3ccccc3C)o2)cc1OC` reads 45.3% (inactive).
In the case of `Cc1ccc(S(=O)(=O)NC2CCCCCC2)cc1C(N)=O`, the activity change, negative = inhibition was -23.9% (inactive).
With `CCOC(=O)c1c(C)n(S(=O)(=O)c2ccc(C)cc2C)c2ccc(NS(=O)(=O)c3ccc(C)cc3C)cc12`, the activity change, negative = inhibition was 37% (inactive).
In the case of `CCOC(=O)c1cc2c(=O)n3ccccc3nc2n(CC2CCCO2)c1=NC(=O)c1ccccc1F` (stereo not given), the activity change, negative = inhibition was 5.02% (inactive).
The same measure for `CCC(C)NC(=O)Cn1c(=O)n(-c2ccc(Cl)cc2)c(=O)c2c3c(sc21)CCCC3` (stereo not given): 12.8% (inactive).
With `COc1ccc(C(=O)NC(=S)NNC(=O)CCc2ccccc2)cc1`, the activity change, negative = inhibition was -85.4% (active).
The result for `C=CCn1cc(-c2cccc(C(F)(F)F)c2)cc(C#N)c1=O` reads -25.4% (inactive); that for `O=C(OC1CCCCC1=O)c1cccc(S(=O)(=O)NCc2ccccc2)c1` (stereo not given), -28.2% (inactive); that for `O=C(c1cccc(Cl)c1)N1CCN(CCc2ccncc2)CC1`, 14.9% (inactive).
The result for `CCNS(=O)(=O)c1ccc(NC(=O)CSc2nc(-c3ccco3)cc(C(F)(F)F)n2)cc1` reads 19.7% (inactive); that for `CCc1cnc2c(c1SCC(=O)c1ccccc1)c(=O)n(C)c(=O)n2C`, -3.48% (inactive).
With `Cc1oc2ncn(CC(C)C)c(=O)c2c1C(=O)N1CCN(c2ccccc2F)CC1`, the activity change, negative = inhibition is 14.5% (inactive).
The result for `CCNC(=O)C1CCCN(C(=O)c2cc(F)ccc2C)CC1` (stereo not given) reads -4.35% (inactive); that for `COc1cnc(-c2ccccn2)nc1Oc1ccc(C(C)(C)C)cc1`, -82.7% (active).
In the case of `COc1cc(OC)cc(-c2cc3ccc(F)cc3cn2)c1`, the activity change, negative = inhibition is 59.6% (inactive).
The same measure for `CCOC(=O)[C@]12CCC=C1N(CCC1=CCCCC1)C(=O)[C@H](CC(=O)NCc1ccc(C)o1)C2`: -0.404% (inactive); for `Cc1c(NC(=O)c2cc(=O)c3ccccc3o2)c(=O)n(-c2ccccc2)n1C`: 2.18% (inactive).
On to `CCCCCCCCCCCCn1ccc(=N)cc1`, for which the activity change, negative = inhibition is -96.6% (active).
On to `COC(=O)c1cccc(C(=O)N2CCCC(Nc3ccc4c(c3)OCCO4)C2)c1` (stereo not given), for which the activity change, negative = inhibition is -15.6% (inactive).
The result for `CN(C)c1cccc(C(=O)Nc2nc3ccc(S(=O)(=O)NC(C)(C)C)cc3s2)c1` reads -29.3% (inactive); that for `CC(C)NC(=O)c1ccc(Sc2ccccc2)c([N+](=O)[O-])c1`, -15.4% (inactive); that for `Cc1ccc2nc(N3CCN(c4cccc(Cl)c4)CC3)c3nnnn3c2c1`, -71.6% (active).
`COc1nc(OC)nc(N(C)CCO)n1`: the activity change, negative = inhibition was -12.6% (inactive).
Turning to `Cc1ccc(NS(=O)(=O)c2ccc3c(c2)CC(=O)N3)cc1Cl`, the activity change, negative = inhibition was 7.34% (inactive).
The same measure for `COc1ccc2[nH]c3nc(SCC(=O)NC4CC4)nnc3c2c1`: 13.8% (inactive).
Regarding `Cn1nnnc1SCCCNCc1ccc(Cl)cc1`, the activity change, negative = inhibition was 5.82% (inactive).
The result for `CCS(=O)(=O)N1CCc2cc(C(=O)NCc3ccc(C)cc3)ccc21` reads -3.25% (inactive); that for `CCOC(=O)CCC(=O)OCC(=O)NC(C)C1CC2CCC1C2` (stereo not given), -99.5% (active); that for `CCOc1ccc(N2CC(C)Cn3c2nc2c3c(=O)n(Cc3c(F)cccc3Cl)c(=O)n2C)cc1` (stereo not given), -9.51% (inactive).
The same measure for `CCCn1c2ccccc2c2cnn(CC(=O)NCCCOC(C)C)c(=O)c21`: -18.7% (inactive).
